In the library only some 1.2% were active in any assay of this set; here they are far more common.
SRC2 inh – inhibition of GAL4-SRC2 driven luciferase reporter, primary screen, SRC2 inhibitor project, cell-based, luminescence; Nuclear receptor coactivator 2 (Homo sapiens), Q15596; HEK293 GAL4-SRC2 luciferase reporter; inhibition, % at 9 µM; 370,000 tested, 0.17% active; AID 651957, 2012;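 active means inhibition above the mean inhibition of all tested compounds plus 3 SD, set per campaign, cut at about 52% in these data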
Efflux pump inh – inhibitors of Candida efflux pumps in yeast, primary screen, S. cerevisiae, Nile Red, multiplex; S. cerevisiae Candida pump triplex; inhibition, % at 10 µM; 330,000 tested, 0.44% active; AID 485275, 2010;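 active means plate passing quality check with inhibition over a set limit, or well fluorescence over plate mean plus 4 SD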;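 further: Nile Red retained in pooled yeast measured as flow cytometry median fluorescence; higher means more Nile Red kept so more efflux inhibition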
SRC3 inh – SRC3 coactivator transcriptional activity inhibitors, primary screen, cell-based, luminescence; inhibition, % at 3.6 µM; Nuclear receptor coactivator 3 (Homo sapiens), Q9Y6Q9; HEK293 GAL4-SRC3 luciferase reporter; 360,000 tested, 0.17% active;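 active means inhibition above a per-campaign cutoff, the mean of all compounds plus 3 SD, cut at about 60% in these data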;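 further: higher means less SRC3-driven luciferase light from the GAL4 reporter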
LRH-1 inv ag – LRH-1 (NR5A2) inverse agonists, primary screen, cell-based, luminescence, HEK293T, StAR-luciferase reporter | Nuclear receptor subfamily 5 group A member 2 (Homo sapiens), O00482 | LRH-1 transfected, 24 h | inhibition, % at 3.6 µM | 360,000 tested, 0.13% active | AID 602396, 2012;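 active means inhibition above the mean inhibition of all tested compounds plus 3 SD, cut at about 73% in these data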
Target sequence (O00482 whole entry, looked up): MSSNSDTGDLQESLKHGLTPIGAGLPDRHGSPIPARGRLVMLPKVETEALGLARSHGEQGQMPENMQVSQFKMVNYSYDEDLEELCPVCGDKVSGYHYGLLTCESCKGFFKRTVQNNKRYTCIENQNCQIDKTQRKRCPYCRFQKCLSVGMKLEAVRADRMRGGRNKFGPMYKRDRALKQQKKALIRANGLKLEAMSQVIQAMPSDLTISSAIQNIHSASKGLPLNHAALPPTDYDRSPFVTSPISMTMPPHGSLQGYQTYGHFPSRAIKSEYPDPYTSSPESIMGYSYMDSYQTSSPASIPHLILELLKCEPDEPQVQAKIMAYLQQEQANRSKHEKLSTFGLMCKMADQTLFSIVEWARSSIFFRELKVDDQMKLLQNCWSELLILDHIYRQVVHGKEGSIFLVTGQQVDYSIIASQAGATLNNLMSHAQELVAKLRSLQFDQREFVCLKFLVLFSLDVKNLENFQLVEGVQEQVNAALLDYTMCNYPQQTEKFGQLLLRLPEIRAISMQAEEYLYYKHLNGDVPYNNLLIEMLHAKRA
COUP-TFII inh – NR2F2 transcriptional activity inhibitors, primary screen, cell-based, luciferase reporter, HEK293T, luminescence | COUP transcription factor 2 (Homo sapiens), P24468 | HEK293T NGFI-A luciferase reporter | inhibition, % at 8.6 µM | 370,000 tested, 0.7% active | AID 686940, 2013;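 active means inhibition above a per-plate cutoff, mean inhibition of test wells between control levels plus 3 SD, cut at about 38% in these data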;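 further: cells cotransfected with COUP-TFII expression vector driving the NGFI-A reporter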
SRC1 inh – SRC1 coactivator transcriptional activity inhibitors, primary screen, cell-based, luminescence | HEK293 GAL4-SRC1 luciferase reporter | inhibition, % at 3.6 µM | 360,000 tested, 0.12% active;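 active means inhibition above the campaign mean plus 3 SD, with each screening campaign given its own cutoff, cut at about 60% in these data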
VP16 Luc counter – Gal4-VP16 luciferase reporter inhibitors, counter-screen for COUP-TFII antagonist project, cell-based, luminescence, HEK293. shares compounds with COUP-TFII inh. inhibition, % at 8.5 µM. 2,500 tested, 25% active. AID 687007, 2013; in the data active means inhibition above about 13%
NR2F2 inh conf – NR2F2 transcriptional activity inhibitors, confirmation, cell-based, luciferase reporter, HEK293, triplicate; 2,500 tested, 45% active; inhibition, % at 8.5 µM; shares compounds with COUP-TFII inh; HEK293 NGFI-A luciferase reporter, luminescence;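 active means mean inhibition over three repeats above a set limit taken from the earlier primary screen, cut at about 38% in these data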
Large screens that a line does not name were inactive (follow-up assays come after a bar, where shown).

CCN1/C(=C/c2ccc3cc(C)ccc3[n+]2CC)Sc2cc(C)c(C)cc21	COUP-TFII inh 78 (no result: Efflux pump inh) | VP16 Luc counter inactive | NR2F2 inh conf 64
S=C(NN=C(c1ccccc1)c1ccccn1)N(Cc1ccccn1)Cc1ccccn1	SRC3 inh 71.4, COUP-TFII inh 54.2, SRC1 inh 65.9 (no result: Efflux pump inh) | VP16 Luc counter inactive | NR2F2 inh conf 45.1
Cc1nc2cc(N3CCN(C)CC3)c(NC(=O)Cc3ccccc3)cc2c(=O)n1Cc1ccccc1	COUP-TFII inh 48.8 | VP16 Luc counter inactive | NR2F2 inh conf inactive
CCN1/C(=C/c2sc(-c3ccccc3C)c[n+]2C)Sc2ccccc21	SRC3 inh 79.7, LRH-1 inv ag 90.0, COUP-TFII inh 90.4 (no result: Efflux pump inh) | VP16 Luc counter 16.2 | NR2F2 inh conf 86.4
Cc1cc(/C=C2/C(=O)NN(c3ccccc3)C2=O)c(C)n1-c1cccc(O)c1	COUP-TFII inh 40.6 | VP16 Luc counter inactive | NR2F2 inh conf 39.2
O=C(Nc1ccccc1)Nc1cc(Cl)cc(Cl)c1	none
Cc1csc(NC(=O)CCc2c(C)nc3cc(-c4ccc(Cl)cc4)nn3c2C)n1	SRC2 inh 66.4, COUP-TFII inh 48.7 | VP16 Luc counter inactive | NR2F2 inh conf inactive
Cc1ccc(NC(=O)c2cc(S(=O)(=O)N3CCCCC3)cs2)cc1	COUP-TFII inh 47.8 | VP16 Luc counter inactive | NR2F2 inh conf inactive
CSc1nnnn1-c1ccc(C(=O)O)cc1	none
Oc1ccc2ccccc2c1CN1CCCCC1	COUP-TFII inh 44.8 (no result: Efflux pump inh) | VP16 Luc counter inactive | NR2F2 inh conf inactive
Cc1cc(-c2ccccc2)nc(N(C)NC(=O)c2cccc(C(F)(F)F)c2)c1S(C)(=O)=O	none
Cc1ccccc1CN1CCCCC(NC(=O)c2ccc(-c3ccccc3)cc2)C1=O (centres undefined)	COUP-TFII inh 57.0 (no result: Efflux pump inh, SRC3 inh, LRH-1 inv ag, SRC1 inh) | VP16 Luc counter inactive | NR2F2 inh conf 40.7
CCNC(=O)C1(C)CCCN(C(=O)c2ccc3c(c2)C(C)(C)CCC3(C)C)C1 (centres undefined)	COUP-TFII inh 38.9 (no result: Efflux pump inh) | VP16 Luc counter inactive | NR2F2 inh conf inactive
COc1ccc(/C=C/c2nc3ccccc3n2C)cc1	SRC2 inh 58.4, COUP-TFII inh 63.7 | VP16 Luc counter inactive | NR2F2 inh conf 39.4
CC(C)(C)c1ccc(S(=O)(=O)NCC2CCN(C(=O)C(=O)c3cccs3)CC2)cc1	none (no result: Efflux pump inh, SRC3 inh, LRH-1 inv ag, SRC1 inh)
COc1cc(OC)c(-c2c3cc(O)c(=O)cc-3oc3cc(O)c(O)cc23)cc1OC	none
CC(=O)c1ccc2c(c1)N(Cc1ccccc1Cl)C(=O)C(C)S2 (centres undefined)	COUP-TFII inh 84.3 (no result: Efflux pump inh) | VP16 Luc counter inactive | NR2F2 inh conf inactive
Cc1ccc(CN2CC(C(=O)NCCC3=CCCCC3)CC2=O)cc1 (centres undefined)	none
Cc1ccc(NC(=O)Cn2cc(C=O)c3ccccc32)cc1	none
COc1ccc(S(=O)(=O)N2CCOC2CNC(=O)C(=O)NCCc2ccccc2OC)cc1 (centres undefined)	none
Cc1cccc(-n2ncc3c(N(C)C4CCCCC4)ncnc32)c1	SRC2 inh 62, SRC3 inh 81, LRH-1 inv ag 77, COUP-TFII inh 87, SRC1 inh 81 | VP16 Luc counter 49 | NR2F2 inh conf 92
C=CCN(c1ccccc1OC)S(=O)(=O)c1cccc(C(=O)OCC(=O)N2CC(C)OC(C)C2)c1 (centres undefined)	none
NCCN1C(=O)S/C(=C\c2ccc3c(c2)OCO3)C1=O	SRC2 inh 69.3, COUP-TFII inh 76.0 | VP16 Luc counter 27.2 | NR2F2 inh conf inactive
CCOc1ccc(CN2CCN(S(=O)(=O)c3ccc(NC(C)=O)cc3)CC2)cc1	COUP-TFII inh 47.8 | VP16 Luc counter inactive | NR2F2 inh conf inactive
CC(C)(C)c1ccc(-c2cc(-c3ccccc3O)[nH]n2)cc1	COUP-TFII inh 37.4 | VP16 Luc counter inactive | NR2F2 inh conf 50.9
Cc1ccc2nc(NC(=O)C3CCN(S(=O)(=O)c4cccs4)CC3)sc2c1	COUP-TFII inh 56.8 | VP16 Luc counter inactive | NR2F2 inh conf inactive
NC(=O)c1ccc(NC(=O)c2ccc(COc3ccccc3Br)cc2)cc1	none (no result: Efflux pump inh)
Cc1cccc(C)c1NC(=O)C(Cl)=C(Cl)Cl	none
Cc1cc(CNC(=O)c2cccc([N+](=O)[O-])c2C)c2ccccc2n1	COUP-TFII inh 64 | VP16 Luc counter inactive | NR2F2 inh conf 55
COc1ccccc1/C=C/C(=O)/C=C/c1ccccc1O	none (no result: Efflux pump inh)
O=S(=O)(c1ccc(NC(=S)Nc2ccccc2)cc1)N1CCOCC1	none
Cc1ccccc1NC(=O)CCN1CCN(CCO)CC1	none
COc1ccc(Br)cc1CN1CCN(S(=O)(=O)Cc2ccccc2)CC1	none
CN(C(=O)c1cccc(NC(=O)Cc2ccc(NC(=O)C3CCCN(C(=O)CCc4ccccc4)C3)cc2)c1)C1CCC1 (centres undefined)	COUP-TFII inh 48.3 (no result: Efflux pump inh) | VP16 Luc counter inactive | NR2F2 inh conf inactive
COc1ccc(S(=O)(=O)/N=C2\C=C(Nc3ccc(O)cc3)C(=O)c3ccccc32)cc1	SRC2 inh 74, SRC3 inh 88, LRH-1 inv ag 93, COUP-TFII inh 71, SRC1 inh 89 | VP16 Luc counter 83 | NR2F2 inh conf 92
CCOC(=O)N1CCN(S(=O)(=O)c2ccc(C(=O)Nc3sc4c(c3C#N)CC(C)(C)NC4(C)C)cc2)CC1	none
COc1cc2c(cc1OC)C1(Nc3c-2c(C)nn3-c2ccccc2)C(=O)Nc2ccccc21 (centres undefined)	none
Cc1cccc(N2CCN(C(=O)C3CCC(CNS(=O)(=O)c4cccs4)CC3)CC2)c1C (centres undefined)	COUP-TFII inh 51.1 | VP16 Luc counter inactive | NR2F2 inh conf inactive
Cc1ccc(C(=O)C[n+]2cc(-c3ccc(C)cc3)n3c2CCCCC3)cc1	LRH-1 inv ag 74, COUP-TFII inh 46 | VP16 Luc counter inactive | NR2F2 inh conf inactive
O=C(Nc1ccccc1C(=O)O)c1ccc(Cl)c(S(=O)(=O)N2CCOCC2)c1	none
O=C(/C=C/Nc1ccccc1C(=O)O)c1cccs1	none
O=C(c1ccc2c(=O)n(Cc3ccc(Cl)cc3)c(=S)[nH]c2c1)N1CCOCC1	COUP-TFII inh 38.9 | VP16 Luc counter inactive | NR2F2 inh conf inactive
CCONC(=O)Nc1ccccc1[N+](=O)[O-]	none
